The whole screen tested about 86,000 compounds, of which about 140 (0.16%) were called active.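 Rule for the calls: active = activation factor of at least 2 for MT1-MMP transcription at 10 µM; inactive = the rest.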 The entries come from a sample that favours actives as a whole.

This passage reports activation factor results from PubChem BioAssay AID750 (Sanford-Burnham Center for Chemical Genomics, 2007).

This test in a line: MT1-MMP promoter reporter activation – cell-based, luciferase luminescence, primary screen (AID 750). Particulars: HT1080 MT1-MMP promoter luciferase reporter, overnight, at 10 µM, active compounds read high. A general note: In a reporter assay the amount or activity of a reporter protein is the signal.
For `Cc1ccc(SCC(=O)c2cc(C)c(OC(=S)N(C)C)c(C)c2)cc1`, the activation factor is 1.9 (inactive).
The same measure for `CC(C)C(OC(=O)c1cccs1)C(=O)NC1CCCCC1` (stereo not given): 1.3 (inactive).
The result for `COc1ccccc1CCNC(=O)c1cnccn1` reads 1.2 (inactive).
The same measure for `CCOc1ccccc1NC(=O)c1cccnc1`: 1.3 (inactive); for `O=S(=O)(c1ccc(Br)cc1)n1ccc2ccccc21`: 1.1 (inactive).
For `COc1ccc(NC(=O)CCN2CCCC2)c(OC)c1`, the activation factor was 1.2 (inactive).
The same measure for `O=C(CSC1=Nc2ccccc2C2=NC(CC(=O)NCc3ccco3)C(=O)N12)NCc1ccco1` (stereo not given): 1.1 (inactive).
The result for `Cc1ccc(-c2csc(NC(=O)Cc3cccs3)n2)cc1C` reads 1.3 (inactive); that for `COc1ccc(C(=O)NN(C)c2nc(-c3ccccc3)cc(C)c2S(C)(=O)=O)cc1`, 1.1 (inactive); that for `COc1ccc(C(CC(=O)O)NC(=O)Cc2ccccc2)cc1` (stereo not given), 1.2 (inactive).
The same measure for `O=C(COc1ccc(Cl)cc1)NCCSc1ccccc1`: 1.2 (inactive); for `O=C(c1cc2c(s1)CCC2)N1CCN(c2ccccc2)CC1`: 1.1 (inactive).
In the case of `Cc1ccc(S(=O)(=O)NC(=O)COc2ccccc2C)cc1`, the activation factor was 1.2 (inactive).
The result for `Cc1ccc(S(=O)(=O)c2c(COC(=O)c3cccc(Cl)c3)c(-c3ccccc3)nn2C)cc1` reads 1.1 (inactive); that for `O=C1/C(=C/c2cccs2)CCc2ccccc21`, 1.8 (inactive).
On to `Cc1cc2nc(SCCN3CCOCC3)[nH]c2cc1C`, for which the activation factor was 2 (active).
`CCOC(=O)C1=C(CCc2ccccc2)NC(=O)NC1c1ccc2ccccc2c1` (stereo not given): the activation factor is 1.4 (inactive).
The result for `CCCNC(=O)NCc1ccc(N2CCCC2=O)cc1` reads 1.1 (inactive); that for `O=C(OC1CCCCC1=O)c1cccc(S(=O)(=O)NCc2ccccc2)c1` (stereo not given), 1.2 (inactive).
The same measure for `CCOCN(C(=O)Cn1c(C(C)O)nc2ccccc21)c1c(C)cccc1CC` (stereo not given): 1.2 (inactive).
With `CCc1ccc(CNC(=O)C2CCCN(c3nc4ccccc4o3)C2)cc1` (stereo not given), the activation factor was 1.1 (inactive).
The same measure for `Cc1cc(C)n(-c2nc(O)cc(=O)[nH]2)n1`: 1 (inactive); for `CCOC(=O)c1c(C)nc2c(c1C)c(=O)oc1ccccc12`: 1.1 (inactive); for `COc1ccc(CNc2ccc3c(c2)CCC3)cc1OC`: 1.1 (inactive).
The result for `O=C(O)c1cc2ccccc2c(=O)s1` reads 1.1 (inactive); that for `Cc1cccc(-n2ncc3c(N4CCc5ccccc54)ncnc32)c1`, 1.5 (inactive); that for `CC(C)(C)N1CC(c2nc3ccccc3n2Cc2ccc(F)cc2)CC1=O` (stereo not given), 1.2 (inactive).
In the case of `CC1CCC2(CC1)NC(=O)N(CC(=O)c1cccn1C)C2=O` (stereo not given), the activation factor is 1.2 (inactive).
In the case of `Cc1ccc(C(CC(=O)O)Nc2nc(N3CCCCC3)nc(N3CCCCC3)n2)cc1` (stereo not given), the activation factor is 2 (active).
The same measure for `CC(C)NC(=O)CSc1nnc(COc2ccccc2Cl)o1`: 1.1 (inactive).
The same measure for `CCOC(=O)c1ccc2c(c1)nc(C)n2CC`: 1.6 (inactive); for `CCn1c(CC(=O)Nc2ccc(C)cc2)nnc1SCC(=O)Nc1nc(C)cs1`: 1.1 (inactive); for `CCOC(=O)c1[nH]c(C)c(C(=O)OCC(=O)N2c3ccccc3CC2C)c1C` (stereo not given): 1 (inactive).
The result for `Cc1ccc(-n2cc3ccc([N+](=O)[O-])cc3n2)cc1` reads 0.9 (inactive).
For `COc1ccc(C2=Nc3cc(C)ccc3OC2)cc1`, the activation factor was 0.9 (inactive).
The result for `OC(CN=c1sc2ccccc2n1CC(O)COc1ccccc1)COc1ccccc1` (stereo not given) reads 1.4 (inactive); that for `COc1ccc(/C=N/Nc2nc3ccccc3o2)cc1OC`, 1.7 (inactive).
The result for `COc1ccc(C(c2nnnn2C2CCCCC2)N2CCN(c3ccccc3F)CC2)cc1` (stereo not given) reads 1.1 (inactive).
On to `CC1(C)N=C(c2ccccn2)C(C)(C)N1O`, for which the activation factor is 1 (inactive).
The result for `Cc1cc(-c2ccccc2)nc(N2CCC(C(=O)NC34CC5CC(CC(C5)C3)C4)CC2)n1` reads 1.3 (inactive); that for `c1ccc(CCn2nnnc2CN2CCN(C3CCCC3)CC2)cc1`, 1.1 (inactive).
The same measure for `CCCCCOC(=O)c1ccc(N2C(=O)C3C4C=CC(C4)C3C2=O)cc1` (stereo not given): 1.2 (inactive); for `O=P(O)(CP(=O)(c1ccccc1)c1ccccc1)c1ccccc1O`: 1.2 (inactive); for `Cc1cccc(C(=O)N2CCCN(C(=O)c3cccc(C)c3)CC2)c1`: 1 (inactive).
The result for `CC(C)C(NC(=O)c1ccc(Cl)cc1)C(=O)O` (stereo not given) reads 1.1 (inactive); that for `CC1=C(C(=O)OC(C)(C)C)C(c2ccc(Br)cc2)NC(=O)N1CCCC(=O)O` (stereo not given), 1.1 (inactive).
On to `CCn1c(SCC(=O)Nc2nc(C)cs2)nnc1C(C)NC(=O)c1ccccc1` (stereo not given), for which the activation factor is 1.3 (inactive).
The same measure for `COc1ccccc1NC(=O)CSc1nnc(C)n1CC1CCCO1` (stereo not given): 1.1 (inactive).
The result for `COc1ccc(C(=O)Nc2ccc(S(=O)(=O)NC(C)C)cc2)cc1` reads 1.1 (inactive); that for `CC1=CC(C)(C)NC(=S)N1c1ccccc1`, 1.1 (inactive); that for `COc1ccc(C)cc1S(=O)(=O)Nc1cccc(Cl)c1Cl`, 1.1 (inactive).
Take `COC(=O)c1ccc(C(NC(=O)OCc2ccccc2)/C(C)=C/[C@@H](C)C(=O)NCc2ccc(OC)c(OC)c2)cc1` (stereo not given in full): the activation factor was 1.4 (inactive).
The same measure for `COC(=O)c1ccc(S(=O)(=O)N2CCC(c3nc4ccccc4o3)CC2)cc1`: 1.1 (inactive); for `Cc1ccc(C2=CSC3=NS(=O)(=O)CCN23)cc1C`: 1.1 (inactive).
The same measure for `O=C(Nc1nncs1)c1cccc(S(=O)(=O)N2CCCCC2)c1`: 1 (inactive); for `CCOc1ccc(S(=O)(=O)NCCSc2ccccc2)cc1`: 1.1 (inactive).
The result for `COC(=O)C1=C(C)N=C2SC(C)C(=O)N2C1/C=C/c1ccccc1` (stereo not given) reads 1.1 (inactive); that for `COc1ccccc1NC(=O)/C=C/C(N)=O`, 1.3 (inactive); that for `CCOc1ccc(-c2nc(C)sc2CC(=O)O)cc1`, 1 (inactive).
On to `CCN(CC)C(=O)CSc1nc2ccccc2n1CC(=O)N1CCN(c2ccccc2OC)CC1`, for which the activation factor was 1.1 (inactive).
The same measure for `COc1cc(C)c(C(C)C)cc1S(=O)(=O)n1ccnc1`: 1.2 (inactive); for `O=C(NCc1ccccc1Cl)c1csc2c1CCCCC2`: 1.1 (inactive); for `Cc1[nH]n(-c2ccc(Cl)cc2)c(=O)c1/C=N/n1c(C)nc2ccccc2c1=O`: 1 (inactive).
`CCOC(=O)CN1C(=O)C(=O)c2cc(C)ccc21`: the activation factor is 1.1 (inactive).
The result for `Cn1c(Cc2cccc3ccccc23)nnc1SCC(=O)N1CCN(c2cccc(Cl)c2)CC1` reads 1.1 (inactive).
